According to PubChem BioAssay (NCI):
About 83,000 compounds went through this panel and 20% of them were active in at least one assay; those are over-represented in the sample as a whole.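 Negative percent growth values reflect cell death: -40 means 40% of the cells present at the start died, and -100 means all died.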 Active and inactive are the calls of the source. Rule for the calls: active = growth percent below 10; inactive = the rest.

Tests used:
Experiment in all cases: NCI-60 one-dose screen, 48 h (100 = growth as untreated, 0 = no growth, -100 = all killed)
[1] = system: NCI-H226 lung; details: 10 µM
[2] = system: NCI-H322M lung; details: 10 µM
[3] = system: HOP-62 NSCLC; details: 10 µM
[4] = system: NCI-H522 lung; details: 10 µM
[5] = system: A549/ATCC NSCLC; details: 10 µM
[6] = system: COLO 205 colon; details: 10 µM
[7] = system: DU-145 prostate; details: 10 µM
[8] = system: K-562 leukemia; details: 10 µM
[9] = system: SF-539 CNS; details: 10 µM
[10] = system: M14 melanoma; details: 10 µM
[11] = system: HCT-15 colon; details: 10 µM
[12] = system: HT29 colon; details: 10 µM
[13] = system: SNB-75 CNS; details: 10 µM
[14] = system: U251 CNS; details: 10 µM
[15] = system: PC-3 prostate; details: 10 µM
[16] = system: LOX IMVI melanoma; details: 10 µM
[17] = system: MOLT-4 leukemia; details: 10 µM
[18] = system: RPMI-8226 leukemia; details: 10 µM
[19] = system: SK-OV-3 ovarian; details: 10 µM
[20] = system: MDA-MB-468 breast; details: 10 µM unless noted

Measured: growth

O=C(Nc1ccc(Oc2ncnc3scc(Nc4n[nH]c(=S)s4)c23)cc1)C1(C(=O)Nc2cccc(C(F)(F)F)c2)CC1
inactive: [1] 72.2% | [2] 101% | [3] 92.8% | [4] 94.1% | [5] 92.5% | [6] 101% | [7] 106% | [8] 102% | [9] 96.1% | [10] 103% | [11] 95.4% | [12] 112% | [13] 104% | [14] 110% | [15] 103% | [16] 30.4% | [17] 106% | [18] 110% | [19] 93.7%
active: [20] -10.1%

Fc1ccc(-c2cc3nc(C(Cl)Cl)nc(-c4ccc(F)cc4)n3n2)cc1
active: [20] -63.6%

COc1ccc(C2c3sc4ccc(C)cc4c3Oc3nc(N)nc(N)c32)cc1 (stereo unspecified)
inactive: [1] 78.5% | [2] 89.3% | [3] 79.4% | [4] 57.2% | [5] 92.2% | [6] 93.7% | [7] 102% | [8] 50.9% | [9] 69.6% | [10] 74.8% | [11] 59.9% | [12] 99.1% | [13] 70.9% | [14] 83.1% | [15] 79.8% | [16] 80.8% | [17] 89.9% | [18] 83.6% | [19] 89.3% | [20] 79.8%

O=C1NC(=S)S/C1=C\c1cn(-c2ccccc2)nc1-c1ccc([N+](=O)[O-])cc1
active: [4] -4.14% | [14] 9.35% | [18] 2.45% | [19] 6% | [20] -8.61%
inactive: [1] 13.2% | [2] 30.5% | [3] 19.4% | [5] 15.2% | [6] 11.7% | [7] 36.9% | [8] 16.5% | [9] 21% | [10] 20.5% | [11] 10.4% | [12] 15.1% | [13] 34.5% | [15] 11.2% | [16] 29.1% | [17] 17%
